# PubChem BioAssay (EPA / NIEHS)
# Inconclusive results are not listed. Activity calls are given as the source filed them. Rule for the calls: active = hit-call score of the fitted dose curve at least 0.9, where 1 is the maximum; inconclusive = response in the unintended direction; inactive = score below 0.9.
# Key:
# [1] = tested on: guinea pig Leukotriene B4 Receptor (LTB4), gene 100379538; assay: NVS_GPCR_gLTB4: NovaScreen (NVS) G Protein-Coupled Receptor Assay for guinea pig Leukotriene B4 Receptor (LTB4) (AID 2283247)
# Procedure, shortened: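 Membranes from guinea pig spleen incubated 2 h with radioligand and compound; bound counts measured by filtration and scintillation. Screened first at 25 uM in duplicate, then actives titrated to a 50 uM top concentration relative to DMSO.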
# [2] = molecular target: human Serotonin, 5-Hydroxytryptamine Receptor 6 (5HT6), HTR6 (gene 3362) (UniProt P50406); assay: NVS_GPCR_h5HT6: NovaScreen (NVS) G Protein-Coupled Receptor Assay for human Serotonin, 5-Hydroxytryptamine Receptor 6 (5HT6) (AID 2283253)
# human Serotonin, 5-Hydroxytryptamine Receptor 6 (5HT6), HTR6 (gene 3362), sequence (P50406 whole entry, looked up): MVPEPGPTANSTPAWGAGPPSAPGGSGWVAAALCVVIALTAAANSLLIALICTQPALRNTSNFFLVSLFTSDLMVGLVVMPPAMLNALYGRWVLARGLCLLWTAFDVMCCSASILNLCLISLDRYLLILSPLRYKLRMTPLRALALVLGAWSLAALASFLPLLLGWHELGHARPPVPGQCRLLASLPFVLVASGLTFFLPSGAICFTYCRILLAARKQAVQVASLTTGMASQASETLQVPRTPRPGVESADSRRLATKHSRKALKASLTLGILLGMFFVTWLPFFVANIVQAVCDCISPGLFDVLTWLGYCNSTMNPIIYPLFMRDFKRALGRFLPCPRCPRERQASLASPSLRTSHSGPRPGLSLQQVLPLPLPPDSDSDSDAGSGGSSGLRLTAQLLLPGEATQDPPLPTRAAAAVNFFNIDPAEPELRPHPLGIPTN
# Procedure, shortened: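 Filter scintillation counting of radioligand displacement from HEK293-expressed 5HT6, 1 hour post-dose, with loss of signal relative to DMSO. Single 25 uM duplicates first, with concentration series for confirmation.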
# [3] = molecular target: guinea pig Opioid, Kappa 1 Receptor (OpiateK), OPRK1 (gene 100135587) (UniProt P41144); assay: NVS_GPCR_gOpiateK: NovaScreen (NVS) G Protein-Coupled Receptor Assay for guinea pig Opioid, Kappa 1 Receptor (OpiateK) (AID 2283252);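 note: radioligand displacement from kappa opioid receptor in guinea pig cerebellar membranes; active means reduced radioligand binding relative to DMSO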
# guinea pig Opioid, Kappa 1 Receptor (OpiateK), OPRK1 (gene 100135587), sequence (P41144 whole entry, looked up): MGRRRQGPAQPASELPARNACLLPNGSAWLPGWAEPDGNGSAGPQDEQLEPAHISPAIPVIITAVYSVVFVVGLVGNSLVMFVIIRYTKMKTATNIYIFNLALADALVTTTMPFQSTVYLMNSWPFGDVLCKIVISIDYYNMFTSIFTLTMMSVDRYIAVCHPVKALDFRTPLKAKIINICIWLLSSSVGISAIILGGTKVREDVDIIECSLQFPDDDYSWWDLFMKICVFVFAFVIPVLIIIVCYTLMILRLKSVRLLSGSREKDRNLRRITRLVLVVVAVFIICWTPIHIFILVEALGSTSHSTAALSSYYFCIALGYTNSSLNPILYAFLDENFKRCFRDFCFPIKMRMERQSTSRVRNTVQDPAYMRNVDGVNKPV
# Procedure, shortened: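 Radioligand competition binding using guinea pig cerebellum membrane fraction; 2 h exposure; filter radiodetection. Single concentration 25 uM (duplicate), follow-up concentration-response for actives.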
# [4] = molecular target: rat Monoamine Oxidase, MAO-B, Central (MAOBC), Maob (gene 25750) (UniProt P19643); assay: NVS_ENZ_rMAOBC: NovaScreen (NVS) Enzymatic Assay for rat Monoamine Oxidase, MAO-B, Central (MAOBC) (AID 2283238)
# Procedure, shortened: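 Here MAO-B activity in rat brain preparations is quantified radiometrically, counts taken at 1.17 hours. Concentration-response runs reach 50 uM, with plate controls, and values are fitted as loss of signal from the DMSO baseline.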
# [5] = molecular target: guinea pig Leukotriene D4 Receptor (LTD4), CYSLTR1 (gene 100135514) (UniProt Q2NNR5); assay: NVS_GPCR_gLTD4: NovaScreen (NVS) G Protein-Coupled Receptor Assay for guinea pig Leukotriene D4 Receptor (LTD4) (AID 2283248)
# guinea pig Leukotriene D4 Receptor (LTD4), CYSLTR1 (gene 100135514), sequence (Q2NNR5 whole entry, looked up): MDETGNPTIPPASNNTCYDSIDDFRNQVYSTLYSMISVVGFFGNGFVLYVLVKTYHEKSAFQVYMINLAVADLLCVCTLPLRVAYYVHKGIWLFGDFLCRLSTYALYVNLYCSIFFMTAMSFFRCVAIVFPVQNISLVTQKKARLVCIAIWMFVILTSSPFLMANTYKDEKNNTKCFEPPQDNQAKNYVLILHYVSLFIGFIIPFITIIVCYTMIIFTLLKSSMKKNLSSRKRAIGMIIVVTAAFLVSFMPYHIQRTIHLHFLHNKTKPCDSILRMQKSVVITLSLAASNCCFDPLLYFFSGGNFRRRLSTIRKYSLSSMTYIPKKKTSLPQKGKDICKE
# Procedure, shortened: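 Guinea pig lung membrane preparation; bound radioligand measured by filter scintillation after 1 h, loss of signal versus DMSO marking displacement. Compounds tested at 25 uM in duplicate, hits retested to max 50 uM.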
# [6] = molecular target: rat Monoamine Oxidase, MAO-B, Peripheral (MAOBP), Maob (gene 25750) (UniProt P19643); assay: NVS_ENZ_rMAOBP: NovaScreen (NVS) Enzymatic Assay for rat Monoamine Oxidase, MAO-B, Peripheral (MAOBP) (AID 2283242)
# Method: NVS_ENZ_rMAOBP is a biochemical, single-readout assay that uses extracted gene-proteins from Rat brain in a tissue-based cell-free assay. Measurements were taken 1.17 hours after chemical dosing in a 96-well plate.NVS_ENZ_rMAOBP is one of one assay component(s) measured or calculated from the NVS_ENZ_rMAOBP assay. It is designed to make measurements of enzyme activity, a form of enzyme reporter, as detected with scintillation counting signals by Lysate-based radiodetection technology.Data from the assay component NVS_ENZ_rMAOBP was analyzed into 1 assay endpoint. This assay endpoint, NVS_ENZ_rMAOBP, was analyzed in the positive analysis fitting direction relative to DMSO as the negative control and baseline of activity. Using a type of enzyme reporter, loss-of-signal activity can be used to understand changes in the enzymatic activity as they relate to the gene Maob. Furthermore, this assay endpoint can be referred to as a primary readout, because this assay has produced multiple assay endpoints where this one serves a enzymatic activity function. To generalize the intended target to other relatable targets, this assay endpoint is annotated to the oxidoreductase intended target family, where the subfamily is monoamine oxidase. […]
# [7] = tested on: rat Monoamine Oxidase, MAO-A, Central (MAOAC), gene 29253; assay: NVS_ENZ_rMAOAC: NovaScreen (NVS) Enzymatic Assay for rat Monoamine Oxidase, MAO-A, Central (MAOAC) (AID 2283243);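 note: potency refers to inhibition seen as signal drop below DMSO baseline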
# Procedure, shortened: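 Enzyme from rat brain, cell-free radiodetection format. Counts taken at 1.5 h; activity fitted against DMSO baseline, loss of signal marking inhibition. Confirmatory concentration series followed the 25 uM duplicate screen.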
# [8] = molecular target: sheep Cyclooxygenase-1 (Cox1), PTGS1 (gene 443551) (UniProt P05979); assay: NVS_ENZ_oCOX1: NovaScreen (NVS) Enzymatic Assay for sheep Cyclooxygenase-1 (Cox1) (AID 2283239);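 note: actives reduce cyclooxygenase activity so potencies are for inhibitors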
# sheep Cyclooxygenase-1 (Cox1), PTGS1 (gene 443551), sequence (P05979 whole entry, looked up): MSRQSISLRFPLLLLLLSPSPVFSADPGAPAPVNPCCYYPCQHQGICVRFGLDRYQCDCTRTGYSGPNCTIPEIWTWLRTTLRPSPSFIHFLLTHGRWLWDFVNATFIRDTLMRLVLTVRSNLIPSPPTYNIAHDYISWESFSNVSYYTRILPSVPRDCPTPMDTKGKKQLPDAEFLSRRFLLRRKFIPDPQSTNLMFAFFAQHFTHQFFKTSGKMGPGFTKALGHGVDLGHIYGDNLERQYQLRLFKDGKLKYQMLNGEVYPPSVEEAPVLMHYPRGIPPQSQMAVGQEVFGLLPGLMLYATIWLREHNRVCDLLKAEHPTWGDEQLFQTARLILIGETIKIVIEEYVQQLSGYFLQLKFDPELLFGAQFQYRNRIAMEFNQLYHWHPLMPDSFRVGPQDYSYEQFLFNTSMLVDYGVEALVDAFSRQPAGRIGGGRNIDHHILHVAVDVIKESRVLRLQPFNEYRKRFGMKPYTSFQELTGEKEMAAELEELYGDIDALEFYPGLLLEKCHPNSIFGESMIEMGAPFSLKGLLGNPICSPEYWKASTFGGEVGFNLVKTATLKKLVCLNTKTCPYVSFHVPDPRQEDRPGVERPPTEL
# Procedure, shortened: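 COX1 from ovine seminal vesicles, activity read colorimetrically about 0.66 h after dosing. Primary screen in duplicate at 25 uM; actives retested in concentration series; loss of signal fitted versus DMSO.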
# [9] = molecular target: human Tyrosine Protein Kinase Receptor Tie-2 (Tie2), TEK (gene 7010) (UniProt Q02763); assay: NVS_ENZ_hTie2: NovaScreen (NVS) Enzymatic Assay for human Tyrosine Protein Kinase Receptor Tie-2 (Tie2) (AID 2283225)
# human Tyrosine Protein Kinase Receptor Tie-2 (Tie2), TEK (gene 7010), sequence (Q02763 whole entry, looked up): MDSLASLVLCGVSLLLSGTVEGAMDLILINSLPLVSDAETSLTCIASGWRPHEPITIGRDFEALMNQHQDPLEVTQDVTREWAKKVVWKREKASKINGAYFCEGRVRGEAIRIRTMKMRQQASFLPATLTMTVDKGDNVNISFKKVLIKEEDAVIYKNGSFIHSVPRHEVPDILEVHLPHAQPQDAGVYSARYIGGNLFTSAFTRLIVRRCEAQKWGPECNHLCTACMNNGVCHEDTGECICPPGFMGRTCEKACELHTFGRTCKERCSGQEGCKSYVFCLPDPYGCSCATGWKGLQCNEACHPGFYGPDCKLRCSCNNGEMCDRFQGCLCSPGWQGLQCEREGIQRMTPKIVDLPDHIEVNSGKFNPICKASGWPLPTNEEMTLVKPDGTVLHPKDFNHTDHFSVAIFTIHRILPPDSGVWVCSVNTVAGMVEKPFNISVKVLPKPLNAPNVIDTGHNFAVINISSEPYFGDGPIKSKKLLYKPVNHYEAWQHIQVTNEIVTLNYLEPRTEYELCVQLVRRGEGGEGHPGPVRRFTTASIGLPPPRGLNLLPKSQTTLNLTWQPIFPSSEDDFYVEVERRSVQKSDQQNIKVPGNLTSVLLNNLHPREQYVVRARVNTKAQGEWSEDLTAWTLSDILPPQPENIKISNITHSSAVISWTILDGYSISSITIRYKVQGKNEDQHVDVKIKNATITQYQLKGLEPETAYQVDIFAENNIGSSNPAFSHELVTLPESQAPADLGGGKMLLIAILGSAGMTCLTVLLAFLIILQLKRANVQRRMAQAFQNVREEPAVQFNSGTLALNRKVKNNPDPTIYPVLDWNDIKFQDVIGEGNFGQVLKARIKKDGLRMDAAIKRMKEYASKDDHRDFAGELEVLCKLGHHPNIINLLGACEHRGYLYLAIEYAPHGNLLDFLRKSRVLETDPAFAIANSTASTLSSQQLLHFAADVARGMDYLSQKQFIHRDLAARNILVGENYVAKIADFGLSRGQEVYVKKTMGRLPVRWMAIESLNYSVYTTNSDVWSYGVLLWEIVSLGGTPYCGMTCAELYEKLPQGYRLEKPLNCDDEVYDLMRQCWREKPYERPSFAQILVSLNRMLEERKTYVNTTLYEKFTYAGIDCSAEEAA
# Procedure, shortened: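 Substrate and product were separated by mobility shift and detected by fluorescence after a 1-hour reaction with recombinant Tie2. Chemicals passing a 25 uM single-point screen were titrated to a maximum of 50 uM. Results were normalized to DMSO baseline.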
# [10] = molecular target: rat Catechol-O-Methyl Transferase (COMT), Comt (gene 24267) (UniProt P22734); assay: NVS_ENZ_rCOMT: NovaScreen (NVS) Enzymatic Assay for rat Catechol-O-Methyl Transferase (COMT) (AID 2283235)
# rat Catechol-O-Methyl Transferase (COMT), Comt (gene 24267), sequence (P22734 whole entry, looked up): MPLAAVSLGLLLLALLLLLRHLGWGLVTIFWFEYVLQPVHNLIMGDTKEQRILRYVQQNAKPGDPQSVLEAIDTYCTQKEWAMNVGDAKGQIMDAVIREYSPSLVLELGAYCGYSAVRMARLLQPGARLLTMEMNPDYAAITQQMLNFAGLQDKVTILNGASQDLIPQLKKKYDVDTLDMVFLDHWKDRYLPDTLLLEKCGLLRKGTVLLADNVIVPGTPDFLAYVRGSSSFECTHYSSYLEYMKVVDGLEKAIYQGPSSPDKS
# Procedure, shortened: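 Rat dorsal striatum extract served as COMT source; product quantified by HPLC/spectrophotometry, read at 0 h after dosing. Primary single-concentration screen at 25 uM, followed by concentration series to a 50 uM maximum.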
# [11] = molecular target: Adenosine receptor A1 (Bos taurus) (UniProt P28190); assay: NVS_GPCR_bAdoR_NonSelective: NovaScreen (NVS) G Protein-Coupled Receptor Assay for bovine Adenosine Receptor (AdoR), Non-selective Binding (AID 2283244)
# Adenosine receptor A1 (Bos taurus), sequence (P28190 whole entry, looked up): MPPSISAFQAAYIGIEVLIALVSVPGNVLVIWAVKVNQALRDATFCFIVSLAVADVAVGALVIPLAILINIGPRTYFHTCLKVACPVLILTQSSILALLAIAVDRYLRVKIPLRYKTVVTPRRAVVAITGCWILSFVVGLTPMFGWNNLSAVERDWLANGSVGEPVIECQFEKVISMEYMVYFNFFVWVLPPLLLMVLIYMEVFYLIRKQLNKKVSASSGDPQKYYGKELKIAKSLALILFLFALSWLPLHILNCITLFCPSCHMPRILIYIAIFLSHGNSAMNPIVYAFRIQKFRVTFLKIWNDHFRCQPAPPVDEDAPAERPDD
# Procedure, shortened: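 Cell-free binding with membranes from bovine striatum: radioligand displaced by test chemical, read after 1 h by filtration and scintillation. Single-point 25 uM duplicate primary, 50 uM top concentration in follow-up curves, DMSO baseline.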
# [12] = molecular target: sheep Cyclooxygenase-2 (Cox2), PTGS2 (gene 443460) (UniProt P79208); assay: NVS_ENZ_oCOX2: NovaScreen (NVS) Enzymatic Assay for sheep Cyclooxygenase-2 (Cox2) (AID 2283231)
# sheep Cyclooxygenase-2 (Cox2), PTGS2 (gene 443460), sequence (P79208 whole entry, looked up): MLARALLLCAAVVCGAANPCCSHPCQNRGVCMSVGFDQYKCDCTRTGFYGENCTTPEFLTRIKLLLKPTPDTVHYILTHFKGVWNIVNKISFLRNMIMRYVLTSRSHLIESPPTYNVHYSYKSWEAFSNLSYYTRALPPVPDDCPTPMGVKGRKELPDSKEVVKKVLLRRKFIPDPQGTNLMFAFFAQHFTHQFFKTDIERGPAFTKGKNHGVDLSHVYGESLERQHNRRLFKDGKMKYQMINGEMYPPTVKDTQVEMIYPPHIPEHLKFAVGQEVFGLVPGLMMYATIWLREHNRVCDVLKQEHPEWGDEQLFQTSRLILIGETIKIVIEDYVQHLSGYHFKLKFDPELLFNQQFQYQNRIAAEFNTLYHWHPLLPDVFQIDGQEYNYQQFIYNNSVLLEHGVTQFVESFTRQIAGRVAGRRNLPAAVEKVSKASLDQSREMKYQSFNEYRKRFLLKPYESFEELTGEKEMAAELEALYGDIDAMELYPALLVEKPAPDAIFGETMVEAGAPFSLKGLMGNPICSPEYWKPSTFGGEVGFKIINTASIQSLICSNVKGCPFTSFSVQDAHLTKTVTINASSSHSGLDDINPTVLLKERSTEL
# Procedure, shortened: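 Enzyme extracted from ovine placenta tested cell-free; activity read colorimetrically by absorbance 0.66 hour after dosing. Primary screen in duplicate at 25 uM; hits rerun as concentration series to 50 uM, loss of signal versus DMSO baseline.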
# [13] = molecular target: human Vascular Endothelial Growth Factor Receptor 1 (VEGFR1), FLT1 (gene 2321) (UniProt P17948); assay: NVS_ENZ_hVEGFR1: NovaScreen (NVS) Enzymatic Assay for human Vascular Endothelial Growth Factor Receptor 1 (VEGFR1) (AID 2283226)
# Procedure, shortened: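 Kinase activity of recombinant human VEGFR1 was read by fluorescence after electrophoretic separation of product from substrate, 1 h post-dosing; initial duplicate single-point testing at 25 uM, followed by concentration-series follow-up, with DMSO as baseline.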
# [14] = molecular target: rat Acetylcholinesterase (AChE), Ache (gene 83817) (UniProt P37136); assay: NVS_ENZ_rAChE: NovaScreen (NVS) Enzymatic Assay for rat Acetylcholinesterase (AChE) (AID 2283233)
# rat Acetylcholinesterase (AChE), Ache (gene 83817), sequence (P37136 whole entry, looked up): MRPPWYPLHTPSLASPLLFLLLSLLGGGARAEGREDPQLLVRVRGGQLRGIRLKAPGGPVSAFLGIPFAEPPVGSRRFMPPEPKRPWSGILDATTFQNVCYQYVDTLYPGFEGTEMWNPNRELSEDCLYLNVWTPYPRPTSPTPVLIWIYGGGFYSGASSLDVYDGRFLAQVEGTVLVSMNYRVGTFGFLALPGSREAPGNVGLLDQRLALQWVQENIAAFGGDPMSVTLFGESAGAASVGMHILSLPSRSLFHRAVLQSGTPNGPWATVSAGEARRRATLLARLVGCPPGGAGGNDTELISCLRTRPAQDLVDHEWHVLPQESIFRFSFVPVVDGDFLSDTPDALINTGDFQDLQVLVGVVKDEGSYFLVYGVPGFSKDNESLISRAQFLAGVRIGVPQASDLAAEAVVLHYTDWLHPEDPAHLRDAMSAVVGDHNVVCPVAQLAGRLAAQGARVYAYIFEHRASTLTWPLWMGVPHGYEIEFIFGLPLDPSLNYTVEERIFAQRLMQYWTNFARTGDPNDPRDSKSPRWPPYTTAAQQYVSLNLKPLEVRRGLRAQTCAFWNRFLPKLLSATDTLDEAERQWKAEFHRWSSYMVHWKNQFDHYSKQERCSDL
# Procedure, shortened: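 Compounds first screened at 25 uM in duplicate, then those passing threshold tested in concentration series up to 50 uM, against AChE from rat brain membranes. Enzyme activity read by absorbance at 0.33 h; inhibition scored versus DMSO.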
# [15] = molecular target: human Vascular Endothelial Growth Factor Receptor 2 (VEGFR2), KDR (gene 3791) (UniProt P35968); assay: NVS_ENZ_hVEGFR2: NovaScreen (NVS) Enzymatic Assay for human Vascular Endothelial Growth Factor Receptor 2 (VEGFR2) (AID 2283230)
# Procedure, shortened: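 Cell-free recombinant VEGFR2 kinase, fluorescent substrate with electrophoretic mobility-shift separation; read 1 h after dosing. Screened at 25 uM in duplicate, hits to concentration-response up to 50 uM; loss-of-signal versus DMSO.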
# [16] = molecular target: human Serotonin, 5-Hydroxytryptamine Receptor 5A (5HT5A), HTR5A (gene 3361) (UniProt P47898); assay: NVS_GPCR_h5HT5A: NovaScreen (NVS) G Protein-Coupled Receptor Assay for human Serotonin, 5-Hydroxytryptamine Receptor 5A (5HT5A) (AID 2283251)
# Procedure, shortened: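 Membranes from HEK293 cells, radioligand binding read by filtration and scintillation after 1 h. Single-concentration duplicate testing at 25 uM, then concentration-response for actives; positive-direction fitting relative to DMSO.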
smiles,measurement,setting,value
CCC(C)(C)c1ccc(O)cc1,AC50,[1],25 µM (active)
same,outcome,[2],inactive
Cc1cc(C)c(C(=O)P(=O)(c2ccccc2)c2ccccc2)c(C)c1,AC50,[3],25 µM (active)
CCCCCCCc1ccc(O)cc1,AC50,[4],25 µM (active)
c1nc[nH]n1,outcome,[5],inactive
CCOC(=O)c1ccccc1C(=O)OCC,outcome,[6],inactive
same,AC50,[7],15.2 µM (active)
CCOP(=S)(OCC)SCSCC,outcome,[8],inactive
CSC(C)(C)C=NO,outcome,[9],inactive
same,outcome,[10],inactive
same,outcome,[11],inactive
same,outcome,[1],inactive
same,outcome,[3],inactive
same,outcome,[2],inactive
c1ccc(OP(Oc2ccccc2)Oc2ccccc2)cc1,outcome,[12],inactive
Cc1ccc2c(c1N)C(=O)c1ccccc1C2=O,AC50,[13],25 µM (active)
same,AC50,[7],25 µM (active)
CC(=O)c1ccc(-c2ccccc2)cc1,AC50,[7],18.6 µM (active)
O=P1(N(CCCl)CCCl)NCCCO1 (configuration not stated),outcome,[9],inactive
CCOP(=S)(OCC)SCS(=O)(=O)CC,AC50,[7],7.29 µM (active)
Nc1cc2c3c(c1)C(c1ccccc1)=N[C@@H](NC(=O)c1cccnc1)C(=O)N3CC2,outcome,[14],inactive
same,AC50,[8],15.1 µM (active)
CC1(C)CN=C(NN=C(/C=C/c2ccc(C(F)(F)F)cc2)/C=C/c2ccc(C(F)(F)F)cc2)NC1,outcome,[9],inactive
same,AC50,[12],17.4 µM (active)
same,AC50,[8],5.74 µM (active)
O=C(O)C1C(C(=O)O)C2(Cl)C(Cl)=C(Cl)C1(Cl)C2(Cl)Cl (configuration not stated),AC50,[1],2.88 µM (active)
CC(Cc1ccc(OCC(=O)O)cc1)NCC(O)c1csc(C(F)(F)F)n1 (configuration not stated),outcome,[10],inactive
CCCCN(CCCC)SN(C)C(=O)Oc1cccc2c1OC(C)(C)C2,outcome,[15],inactive
same,AC50,[14],1.13 µM (active)
same,outcome,[16],inactive
Nc1ccc([N+](=O)[O-])cc1Cl,AC50,[7],15.1 µM (active)
O=c1[nH]c2ccccc2c(=O)o1,AC50,[8],4.96 µM (active)
